Experimental data as given in publication PMC7862700, “An all-to-all approach to the identification of sequence-specific readers for epigenetic DNA modifications on cytosine”.

Key:
Test in all cases: DAPPL (digital affinity profiling via proximity ligation, sequencing); 10 mM Tris-HCl pH 7.5, 50 mM NaCl, 1 mM DTT, 4% glycerol, room temperature, 30 min; GST-TFs on glutathione beads, 16-mer random dsDNA library, 0.1% formaldehyde crosslink after washing; high values mean tight binding
FLI1 = target: T1, FLI1 (Homo sapiens, UniProt Q01543 1-452); conditions: protein: recombinant; tags: N-terminal GST; dsDNA, one strand shown
T1 sequence: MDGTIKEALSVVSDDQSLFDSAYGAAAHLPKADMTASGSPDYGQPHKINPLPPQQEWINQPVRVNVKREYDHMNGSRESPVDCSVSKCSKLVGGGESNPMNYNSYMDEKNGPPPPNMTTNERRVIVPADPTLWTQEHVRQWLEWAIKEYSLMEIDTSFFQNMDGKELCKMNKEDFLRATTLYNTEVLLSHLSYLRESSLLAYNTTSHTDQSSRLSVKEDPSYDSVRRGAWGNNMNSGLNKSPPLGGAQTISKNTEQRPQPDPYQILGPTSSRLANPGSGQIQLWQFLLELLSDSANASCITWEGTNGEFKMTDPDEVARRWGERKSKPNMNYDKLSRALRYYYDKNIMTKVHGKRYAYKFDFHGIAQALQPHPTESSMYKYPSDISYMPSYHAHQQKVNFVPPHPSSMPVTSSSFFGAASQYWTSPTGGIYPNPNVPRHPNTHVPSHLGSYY
Outline: (§1)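 Binding signal is given per hexamer as its read frequency for a factor divided by its frequency in the tag-only sample. GST-fused human transcription factors were expressed in yeast, captured on glutathione beads, barcoded with DNA and pooled with that sample, then incubated with 200 nmole of a 16-mer random double-stranded DNA library in Tris/NaCl/DTT/glycerol buffer for 30 min at room temperature. The pools were then washed, crosslinked, proximity-ligated, amplified by PCR and sequenced on an Illumina NextSeq500.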

ELK1 = target: T2, ELK1 (Homo sapiens, UniProt P19419 1-428); conditions: protein: recombinant; tags: N-terminal GST; dsDNA, one strand shown
T2 sequence: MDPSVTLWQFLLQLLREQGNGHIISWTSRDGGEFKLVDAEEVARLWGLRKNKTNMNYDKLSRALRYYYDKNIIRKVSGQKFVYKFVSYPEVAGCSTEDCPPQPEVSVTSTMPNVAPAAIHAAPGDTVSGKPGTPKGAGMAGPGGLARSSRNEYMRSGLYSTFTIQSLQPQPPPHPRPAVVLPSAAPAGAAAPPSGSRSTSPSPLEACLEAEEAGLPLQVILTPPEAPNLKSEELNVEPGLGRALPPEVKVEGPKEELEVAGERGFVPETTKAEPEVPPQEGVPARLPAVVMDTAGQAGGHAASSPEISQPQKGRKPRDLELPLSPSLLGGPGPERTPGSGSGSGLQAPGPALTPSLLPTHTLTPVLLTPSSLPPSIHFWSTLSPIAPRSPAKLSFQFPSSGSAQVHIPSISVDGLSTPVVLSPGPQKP
Outline: as §1

GABPA = target: T3, GABPA (Homo sapiens, UniProt Q06546 1-454); conditions: protein: recombinant; tags: N-terminal GST; dsDNA, one strand shown
T3 sequence: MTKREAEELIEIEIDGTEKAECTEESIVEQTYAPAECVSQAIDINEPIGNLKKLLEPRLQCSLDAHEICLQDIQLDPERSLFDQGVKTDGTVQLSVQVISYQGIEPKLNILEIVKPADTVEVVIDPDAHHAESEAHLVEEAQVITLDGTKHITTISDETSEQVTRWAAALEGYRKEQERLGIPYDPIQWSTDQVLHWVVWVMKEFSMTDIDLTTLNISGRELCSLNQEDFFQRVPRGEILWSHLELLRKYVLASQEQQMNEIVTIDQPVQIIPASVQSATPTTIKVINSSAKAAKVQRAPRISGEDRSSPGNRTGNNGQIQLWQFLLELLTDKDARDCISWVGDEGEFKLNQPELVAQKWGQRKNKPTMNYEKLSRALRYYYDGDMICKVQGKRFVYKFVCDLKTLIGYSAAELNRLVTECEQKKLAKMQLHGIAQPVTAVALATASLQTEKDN
Outline: as §1

ERG = target: T4, ERG (Homo sapiens, UniProt P11308 1-479); conditions: protein: recombinant; tags: N-terminal GST; dsDNA, one strand shown
T4 sequence: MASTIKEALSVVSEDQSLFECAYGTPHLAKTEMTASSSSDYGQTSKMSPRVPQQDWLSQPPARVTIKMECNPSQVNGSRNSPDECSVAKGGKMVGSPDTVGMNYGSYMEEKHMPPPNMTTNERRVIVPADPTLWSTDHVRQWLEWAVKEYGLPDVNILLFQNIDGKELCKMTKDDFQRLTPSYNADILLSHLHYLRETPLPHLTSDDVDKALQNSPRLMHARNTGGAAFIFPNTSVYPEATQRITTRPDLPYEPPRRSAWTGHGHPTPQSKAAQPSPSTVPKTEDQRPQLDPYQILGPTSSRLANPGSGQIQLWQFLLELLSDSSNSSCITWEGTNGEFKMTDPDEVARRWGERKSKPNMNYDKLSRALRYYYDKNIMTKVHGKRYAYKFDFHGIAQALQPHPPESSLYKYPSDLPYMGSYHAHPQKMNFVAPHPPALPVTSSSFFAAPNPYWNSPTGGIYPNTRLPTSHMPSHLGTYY
Outline: as §1

ELF1 = ELF1 (Homo sapiens, UniProt P32519 1-619); conditions: protein: recombinant; tags: N-terminal GST; dsDNA, one strand shown
Chain of ELF1 (P32519 whole entry): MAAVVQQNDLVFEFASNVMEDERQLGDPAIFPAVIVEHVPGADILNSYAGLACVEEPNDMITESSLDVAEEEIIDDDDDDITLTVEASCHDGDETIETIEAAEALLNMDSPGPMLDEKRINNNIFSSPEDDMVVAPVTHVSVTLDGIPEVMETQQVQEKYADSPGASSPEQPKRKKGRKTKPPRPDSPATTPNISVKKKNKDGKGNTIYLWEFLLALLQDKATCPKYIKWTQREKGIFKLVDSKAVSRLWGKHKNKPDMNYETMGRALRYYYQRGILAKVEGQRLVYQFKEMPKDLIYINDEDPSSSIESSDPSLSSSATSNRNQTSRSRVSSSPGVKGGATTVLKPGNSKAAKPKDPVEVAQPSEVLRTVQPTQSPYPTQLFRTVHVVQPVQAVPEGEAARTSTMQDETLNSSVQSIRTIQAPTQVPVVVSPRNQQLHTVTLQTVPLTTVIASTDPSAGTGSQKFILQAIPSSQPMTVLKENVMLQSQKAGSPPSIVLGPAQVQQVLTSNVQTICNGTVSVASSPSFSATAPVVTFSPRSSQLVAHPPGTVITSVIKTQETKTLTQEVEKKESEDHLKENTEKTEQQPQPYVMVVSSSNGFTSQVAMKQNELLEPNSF
Outline: as §1

EHF = target: T5, EHF (Homo sapiens, UniProt Q9NZC4 1-300); conditions: protein: recombinant; tags: N-terminal GST; dsDNA, one strand shown
T5 sequence: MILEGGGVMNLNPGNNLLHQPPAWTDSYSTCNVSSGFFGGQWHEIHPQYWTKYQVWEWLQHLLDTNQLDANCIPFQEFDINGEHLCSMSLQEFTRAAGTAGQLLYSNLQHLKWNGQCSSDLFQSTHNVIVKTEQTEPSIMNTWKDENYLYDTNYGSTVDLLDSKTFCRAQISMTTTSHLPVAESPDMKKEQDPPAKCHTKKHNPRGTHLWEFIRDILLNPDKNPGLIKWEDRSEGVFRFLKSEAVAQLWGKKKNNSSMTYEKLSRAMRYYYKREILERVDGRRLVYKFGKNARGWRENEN
Outline: as §1

SPI1 = SPI1 (Homo sapiens, UniProt P17947 1-270); conditions: protein: recombinant; tags: N-terminal GST; dsDNA, one strand shown
Outline: as §1

SPIB = SPIB (Homo sapiens, UniProt Q01892 1-262); conditions: protein: recombinant; tags: N-terminal GST; dsDNA, one strand shown
Chain of SPIB (Q01892 whole entry): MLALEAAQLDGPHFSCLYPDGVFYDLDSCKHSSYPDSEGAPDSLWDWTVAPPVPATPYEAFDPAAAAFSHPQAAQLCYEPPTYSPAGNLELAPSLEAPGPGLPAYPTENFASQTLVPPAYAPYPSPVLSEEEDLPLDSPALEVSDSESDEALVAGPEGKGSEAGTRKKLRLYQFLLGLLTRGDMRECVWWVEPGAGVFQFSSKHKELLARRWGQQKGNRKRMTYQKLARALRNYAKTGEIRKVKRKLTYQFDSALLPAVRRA
Outline: as §1

ELK3 = target: T6, ELK3 (Homo sapiens, UniProt P41970 1-407); conditions: protein: recombinant; tags: N-terminal GST; dsDNA, one strand shown
T6 sequence: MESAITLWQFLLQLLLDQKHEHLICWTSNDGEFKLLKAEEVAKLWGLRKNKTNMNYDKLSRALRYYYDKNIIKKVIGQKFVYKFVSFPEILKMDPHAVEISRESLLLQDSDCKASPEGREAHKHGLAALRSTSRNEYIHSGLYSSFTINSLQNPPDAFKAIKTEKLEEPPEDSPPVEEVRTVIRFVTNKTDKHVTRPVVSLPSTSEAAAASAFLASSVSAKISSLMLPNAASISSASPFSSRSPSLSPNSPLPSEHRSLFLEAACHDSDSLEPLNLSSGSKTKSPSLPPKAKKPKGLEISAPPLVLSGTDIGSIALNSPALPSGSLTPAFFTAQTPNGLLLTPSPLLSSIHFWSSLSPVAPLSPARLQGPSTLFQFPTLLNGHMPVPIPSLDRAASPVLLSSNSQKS
Outline: as §1

FEV = target: T7, FEV (Homo sapiens, UniProt Q99581 1-238); conditions: protein: recombinant; tags: N-terminal GST; dsDNA, one strand shown
T7 sequence: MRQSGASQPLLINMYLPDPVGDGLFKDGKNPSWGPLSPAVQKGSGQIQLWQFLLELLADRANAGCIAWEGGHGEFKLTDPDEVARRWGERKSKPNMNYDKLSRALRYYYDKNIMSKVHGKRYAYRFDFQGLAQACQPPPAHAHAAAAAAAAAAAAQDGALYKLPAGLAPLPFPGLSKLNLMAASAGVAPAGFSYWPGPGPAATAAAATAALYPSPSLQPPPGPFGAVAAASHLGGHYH
Outline: as §1

ETV5 = ETV5 (Homo sapiens, UniProt P41161 1-510); conditions: protein: recombinant; tags: N-terminal GST; dsDNA, one strand shown
Chain of ETV5 (P41161 whole entry): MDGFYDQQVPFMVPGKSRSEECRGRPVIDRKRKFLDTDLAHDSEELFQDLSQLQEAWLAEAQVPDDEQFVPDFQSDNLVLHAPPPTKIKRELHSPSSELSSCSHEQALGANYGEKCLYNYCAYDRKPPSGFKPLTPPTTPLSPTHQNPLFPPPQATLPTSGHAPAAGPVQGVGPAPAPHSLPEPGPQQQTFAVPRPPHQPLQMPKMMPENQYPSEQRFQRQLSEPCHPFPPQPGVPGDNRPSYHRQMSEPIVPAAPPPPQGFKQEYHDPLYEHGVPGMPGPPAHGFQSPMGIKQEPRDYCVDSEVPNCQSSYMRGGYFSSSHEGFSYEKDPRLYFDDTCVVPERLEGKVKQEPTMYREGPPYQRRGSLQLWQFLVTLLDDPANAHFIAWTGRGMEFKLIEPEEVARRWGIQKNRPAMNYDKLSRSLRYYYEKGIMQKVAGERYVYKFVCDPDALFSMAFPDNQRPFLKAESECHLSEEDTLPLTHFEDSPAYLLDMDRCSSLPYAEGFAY
Outline: as §1

HSF1 = HSF1 (Homo sapiens, UniProt Q00613 1-529); conditions: protein: recombinant; tags: N-terminal GST; chain copies: 3; dsDNA, one strand shown
Chain of HSF1 (Q00613 whole entry): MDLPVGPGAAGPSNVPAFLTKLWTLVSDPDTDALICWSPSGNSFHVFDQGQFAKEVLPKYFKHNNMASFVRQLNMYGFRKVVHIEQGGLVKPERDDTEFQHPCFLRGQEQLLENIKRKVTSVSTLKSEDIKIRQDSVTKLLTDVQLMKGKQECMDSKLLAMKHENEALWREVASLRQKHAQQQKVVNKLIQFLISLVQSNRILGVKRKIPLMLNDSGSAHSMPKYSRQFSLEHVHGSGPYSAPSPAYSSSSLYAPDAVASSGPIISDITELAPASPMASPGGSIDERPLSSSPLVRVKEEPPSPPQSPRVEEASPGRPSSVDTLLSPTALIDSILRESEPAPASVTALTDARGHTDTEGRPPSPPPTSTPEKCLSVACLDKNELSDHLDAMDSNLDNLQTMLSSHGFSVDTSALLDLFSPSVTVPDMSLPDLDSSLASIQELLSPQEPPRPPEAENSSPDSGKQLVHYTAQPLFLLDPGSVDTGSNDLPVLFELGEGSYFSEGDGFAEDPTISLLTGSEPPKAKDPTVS
Outline: as §1

SPIC = target: T8, SPIC (Homo sapiens, UniProt Q8N5J4 1-248); conditions: protein: recombinant; tags: N-terminal GST; dsDNA, one strand shown
T8 sequence: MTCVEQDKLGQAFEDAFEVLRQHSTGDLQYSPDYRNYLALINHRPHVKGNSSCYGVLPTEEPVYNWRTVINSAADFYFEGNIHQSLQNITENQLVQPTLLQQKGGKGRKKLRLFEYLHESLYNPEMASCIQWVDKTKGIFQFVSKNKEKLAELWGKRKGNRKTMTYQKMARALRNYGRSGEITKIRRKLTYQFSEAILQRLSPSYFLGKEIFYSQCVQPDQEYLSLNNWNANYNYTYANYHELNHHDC
Outline: as §1

ELF4 = ELF4 (Homo sapiens, UniProt Q99607 1-663); conditions: protein: recombinant; tags: N-terminal GST; dsDNA, one strand shown
Chain of ELF4 (Q99607 whole entry): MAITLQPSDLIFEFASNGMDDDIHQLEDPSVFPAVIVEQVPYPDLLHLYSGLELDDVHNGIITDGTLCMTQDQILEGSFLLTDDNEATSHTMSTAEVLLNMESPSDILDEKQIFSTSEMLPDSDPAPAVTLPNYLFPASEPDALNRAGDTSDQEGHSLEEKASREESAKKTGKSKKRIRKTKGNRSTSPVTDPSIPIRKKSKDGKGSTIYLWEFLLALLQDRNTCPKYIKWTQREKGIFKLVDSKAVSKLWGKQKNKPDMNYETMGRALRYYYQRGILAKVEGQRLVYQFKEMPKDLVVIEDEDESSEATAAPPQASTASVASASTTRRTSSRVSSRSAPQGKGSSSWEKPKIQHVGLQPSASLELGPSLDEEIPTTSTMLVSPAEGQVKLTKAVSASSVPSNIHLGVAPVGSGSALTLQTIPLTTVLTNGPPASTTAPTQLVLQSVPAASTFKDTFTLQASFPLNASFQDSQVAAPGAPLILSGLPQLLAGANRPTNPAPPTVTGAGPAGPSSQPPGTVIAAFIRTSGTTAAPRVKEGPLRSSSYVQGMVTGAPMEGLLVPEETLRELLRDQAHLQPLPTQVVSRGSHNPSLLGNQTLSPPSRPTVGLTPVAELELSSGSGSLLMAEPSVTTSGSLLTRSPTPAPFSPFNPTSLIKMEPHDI
Outline: as §1

ELK4 = target: T9, ELK4 (Homo sapiens, UniProt P28324-2 1-405); conditions: protein: recombinant; tags: N-terminal GST; dsDNA, one strand shown
T9 sequence: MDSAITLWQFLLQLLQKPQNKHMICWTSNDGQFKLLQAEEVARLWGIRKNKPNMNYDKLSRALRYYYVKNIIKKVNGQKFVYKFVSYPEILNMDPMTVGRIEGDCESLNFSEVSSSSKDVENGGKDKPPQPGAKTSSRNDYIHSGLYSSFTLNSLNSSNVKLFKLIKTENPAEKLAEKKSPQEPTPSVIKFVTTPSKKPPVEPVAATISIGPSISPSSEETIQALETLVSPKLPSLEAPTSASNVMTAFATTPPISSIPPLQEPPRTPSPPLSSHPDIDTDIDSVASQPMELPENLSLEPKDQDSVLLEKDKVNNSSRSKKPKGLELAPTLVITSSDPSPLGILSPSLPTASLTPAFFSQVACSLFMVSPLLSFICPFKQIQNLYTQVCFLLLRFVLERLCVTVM
Outline: as §1

ETV2 = target: T10, ETV2 (Homo sapiens, UniProt O00321 1-342); conditions: protein: recombinant; tags: N-terminal GST; dsDNA, one strand shown
T10 sequence: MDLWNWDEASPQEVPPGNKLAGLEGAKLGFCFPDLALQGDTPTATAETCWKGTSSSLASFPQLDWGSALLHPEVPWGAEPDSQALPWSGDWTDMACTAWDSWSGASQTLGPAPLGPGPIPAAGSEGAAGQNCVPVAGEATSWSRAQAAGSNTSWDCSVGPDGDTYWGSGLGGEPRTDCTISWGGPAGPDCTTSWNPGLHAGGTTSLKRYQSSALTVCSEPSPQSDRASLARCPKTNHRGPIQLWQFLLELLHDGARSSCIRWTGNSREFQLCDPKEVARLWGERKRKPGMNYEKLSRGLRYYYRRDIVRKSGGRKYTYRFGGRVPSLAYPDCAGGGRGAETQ
Outline: as §1

ELF3 = target: T11, ELF3 (Homo sapiens, UniProt P78545 1-371); conditions: protein: recombinant; tags: N-terminal GST; dsDNA, one strand shown
T11 sequence: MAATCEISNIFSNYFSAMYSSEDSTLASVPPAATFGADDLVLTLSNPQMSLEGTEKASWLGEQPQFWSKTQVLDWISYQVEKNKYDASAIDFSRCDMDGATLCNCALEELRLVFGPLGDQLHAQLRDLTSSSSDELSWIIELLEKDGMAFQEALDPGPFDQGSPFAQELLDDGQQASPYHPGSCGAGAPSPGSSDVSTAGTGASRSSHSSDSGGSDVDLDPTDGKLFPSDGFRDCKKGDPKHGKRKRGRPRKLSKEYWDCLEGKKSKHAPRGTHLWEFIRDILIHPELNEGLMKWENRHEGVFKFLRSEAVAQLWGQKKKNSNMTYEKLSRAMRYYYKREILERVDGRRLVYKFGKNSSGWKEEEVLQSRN
Outline: as §1

CRX = CRX (Homo sapiens, UniProt O43186 1-299); conditions: protein: recombinant; tags: N-terminal GST; dsDNA, one strand shown
Chain of CRX (O43186 whole entry): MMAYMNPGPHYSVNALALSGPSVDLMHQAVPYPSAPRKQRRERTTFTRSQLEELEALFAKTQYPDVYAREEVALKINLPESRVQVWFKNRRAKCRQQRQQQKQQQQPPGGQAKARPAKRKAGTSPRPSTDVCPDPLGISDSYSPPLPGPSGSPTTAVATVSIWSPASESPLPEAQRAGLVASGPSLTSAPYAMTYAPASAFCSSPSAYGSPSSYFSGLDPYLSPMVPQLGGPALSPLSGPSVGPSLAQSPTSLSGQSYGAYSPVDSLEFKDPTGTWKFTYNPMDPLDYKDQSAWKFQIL
Outline: as §1

ETV1 = ETV1 (Homo sapiens, UniProt P50549 1-477); conditions: protein: recombinant; tags: N-terminal GST; dsDNA, one strand shown
Chain of ETV1 (P50549 whole entry): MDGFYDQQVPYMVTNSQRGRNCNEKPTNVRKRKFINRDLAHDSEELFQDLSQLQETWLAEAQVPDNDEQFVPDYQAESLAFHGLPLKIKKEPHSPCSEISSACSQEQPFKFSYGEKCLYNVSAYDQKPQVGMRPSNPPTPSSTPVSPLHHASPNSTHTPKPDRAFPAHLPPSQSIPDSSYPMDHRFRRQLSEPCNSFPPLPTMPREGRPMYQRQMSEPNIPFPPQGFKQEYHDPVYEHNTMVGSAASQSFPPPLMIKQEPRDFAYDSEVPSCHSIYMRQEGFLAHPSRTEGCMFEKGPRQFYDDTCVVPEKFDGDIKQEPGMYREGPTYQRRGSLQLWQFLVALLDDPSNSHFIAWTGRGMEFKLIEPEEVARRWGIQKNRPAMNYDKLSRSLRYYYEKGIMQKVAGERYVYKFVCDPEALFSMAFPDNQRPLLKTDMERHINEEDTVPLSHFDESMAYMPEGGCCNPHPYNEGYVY
Outline: as §1

Sequence: CTTCCA
- binding signal (FLI1): 1.5 fold enrichment (6-mer frequency, TF over GST control)
- binding signal (ELK1): 1.42 fold enrichment (6-mer frequency, TF over GST control)
- binding signal (GABPA): 1.34 fold enrichment (6-mer frequency, TF over GST control)
- binding signal (ERG): 1.47 fold enrichment (6-mer frequency, TF over GST control)
- binding signal (ELF1): 1.39 fold enrichment (6-mer frequency, TF over GST control)
- binding signal (EHF): 1.53 fold enrichment (6-mer frequency, TF over GST control)
- binding signal (SPI1): 1.44 fold enrichment (6-mer frequency, TF over GST control)
- binding signal (SPIB): 1.51 fold enrichment (6-mer frequency, TF over GST control)
- binding signal (ELK3): 1.58 fold enrichment (6-mer frequency, TF over GST control)
- binding signal (FEV): 1.43 fold enrichment (6-mer frequency, TF over GST control)
- binding signal (ETV5): 1.46 fold enrichment (6-mer frequency, TF over GST control)
- binding signal (HSF1): 2.18 fold enrichment (6-mer frequency, TF over GST control)
- binding signal (SPIC): 1.44 fold enrichment (6-mer frequency, TF over GST control)
- binding signal (ELF4): 1.33 fold enrichment (6-mer frequency, TF over GST control)
- binding signal (ELK4): 1.45 fold enrichment (6-mer frequency, TF over GST control)
- binding signal (ETV2): 1.37 fold enrichment (6-mer frequency, TF over GST control)
- binding signal (ELF3): 1.49 fold enrichment (6-mer frequency, TF over GST control)
- binding signal (CRX): 1.42 fold enrichment (6-mer frequency, TF over GST control)
- binding signal (ETV1): 1.48 fold enrichment (6-mer frequency, TF over GST control)
